# Experimental data reported in PubChem BioAssay.
# Active and inactive are the calls of the source. Unless noted, how the calls were made is not given here.
# How the values were obtained:
# [1] = system: Wnt5a (protein binding on small-molecule microarray); assay: Wnt5a binders on small-molecule microarray, primary screen, biophysical, 635/667 nm fluorescence (AID 1142); conditions: 635 nm fluorescence, higher = more signal;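 further: fluorescence read at 667 nm with signal to noise per printed feature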
# [2] = cell viability in Huh7 cells, primary screen, cytotoxicity control for HCV replication inhibitor project, CellTiter-Glo luminescence, basal, 48 h (AID 1143); conditions: Huh7 HCV replicon, higher = more signal, called active from +8 up or from −8 down;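 further: Huh7 hepatoma cells carrying a hepatitis C replication reporter with no stimulus; test concentration not given here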
# [3] = P. aeruginosa biofilm formation inhibitors, primary screen, PAO1 strain, BacTiter-Glo luminescence, LB-PBS (AID 1144); conditions: 12 h, higher = more signal
# [4] = CREB reporter modulators without forskolin, primary screen, cell-based, PC12, CRE-LacZ reporter, unstimulated (AID 1145); conditions: no forskolin, luminescence, 4.5 h, higher = more signal, called active from +8 up or from −8 down
# [5] = CREB reporter modulators under forskolin, primary screen, cell-based, PC12, CRE-LacZ reporter, forskolin-stimulated (AID 1146); conditions: luminescence, 4.5 h, higher = more signal, called active from +8 up or from −8 down;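 further: PC12 cells with 6xCRE LacZ reporter stimulated by forskolin 10 µM; beta-galactosidase reporter signal reflecting CREB driven transcription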
# [6] = biological target: Streptavidin (Streptomyces avidinii) (UniProt P22629); assay: streptavidin binders on small-molecule microarray, primary screen, artefact control for SMM compound annotation, biophysical, 635/667 nm fluorescence (AID 1147); conditions: streptavidin binding, higher = more signal;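 further: signal reflects streptavidin binding to arrayed compounds as a control protein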
# Streptavidin (Streptomyces avidinii), sequence (P22629 whole entry, looked up): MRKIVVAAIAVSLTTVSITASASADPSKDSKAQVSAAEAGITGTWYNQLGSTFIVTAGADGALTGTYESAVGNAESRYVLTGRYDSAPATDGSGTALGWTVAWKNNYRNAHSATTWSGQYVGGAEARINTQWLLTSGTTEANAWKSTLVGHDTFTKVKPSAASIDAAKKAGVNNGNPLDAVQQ
# [7] = small-molecule binders of probe aInhba, primary screen, biochemical, small-molecule microarray, 635/667 nm fluorescence (AID 1148); conditions: higher = more signal;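 further: score merges 667nm spot fluorescence with signal-to-noise for antibody binding to printed compounds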
# Torsin-1A (Homo sapiens) [8] = biological target: Torsin-1A (Homo sapiens) (UniProt O14656); assay: torsin A binders from cell lysate, primary screen, small-molecule microarray, wild-type, 635/667 nm (AID 1149); conditions: COS7 hTOR1A-WT lysate, 635 nm fluorescence, higher = more signal
# Torsin-1A (Homo sapiens), sequence (O14656 whole entry, looked up): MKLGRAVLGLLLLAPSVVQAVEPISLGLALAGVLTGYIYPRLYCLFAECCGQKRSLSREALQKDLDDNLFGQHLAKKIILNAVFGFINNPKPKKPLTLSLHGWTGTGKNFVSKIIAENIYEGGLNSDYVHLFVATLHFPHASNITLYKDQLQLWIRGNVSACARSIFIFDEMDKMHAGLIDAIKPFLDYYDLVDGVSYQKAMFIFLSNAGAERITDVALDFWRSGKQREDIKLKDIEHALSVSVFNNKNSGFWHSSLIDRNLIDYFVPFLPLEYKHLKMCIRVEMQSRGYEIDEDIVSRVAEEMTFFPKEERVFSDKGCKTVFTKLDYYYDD
# Torsin-1A (Homo sapiens) [9] = biological target: Torsin-1A (Homo sapiens) (UniProt O14656); assay: small-molecule binders of mutant TOR1A in lysate, primary screen, cell lysate, small-molecule microarray, COS7 lysate, 635/667 nm fluorescence (AID 1150); conditions: COS7 hTOR1A mutant lysate, 635 nm fluorescence, higher = more signal;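 further: score pools 667 nm emission and signal to noise measuring lysate protein binding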
# [10] = system: Sonic hedgehog protein (Shh); assay: small-molecule binders of Shh protein, primary screen, biochemical, small-molecule microarray, 635/667 nm fluorescence (AID 1151); conditions: small-molecule microarray binding, 635 nm fluorescence; higher = more signal;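 further: Shh protein binding to compounds spotted on small-molecule microarray slides; score combines spot fluorescence intensity with signal-to-noise across triplicate slides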
Compound,composite z-score [1],z-score [2],z-score [3],z-score [4],z-score [5],composite z-score [6],composite z-score [7],composite z-score (Torsin-1A (Homo sapiens) [8]),composite z-score (Torsin-1A (Homo sapiens) [9]),composite z-score [10]
CCOC(=O)CCN1C(=O)[C@H]2[C@H]3[C@H](O)[C@H](O)CC(=NOCC(C)C)[C@H]3CC[C@H]2C1=O,0.0106,0.0793 (inactive),0.256 (inactive),-0.0187 (inactive),0.357 (inactive),-0.0341,-0.159,0.47,-0.5,-0.249
CCN1C(=O)[C@H]2[C@H]3[C@H](O)[C@H](O)CC(=NO[C@@H](C)c4cn([C@H](CO)Cc5ccccc5)nn4)[C@@H]3CC[C@H]2C1=O,0.283,-0.0863 (inactive),0.451 (inactive),0.727 (inactive),0.511 (inactive),-0.138,0.0051,0.651,0.435,0.486
CO[C@@H]1COC(=O)[C@@H](C)NC(=O)CC=C[C@@H](C)[C@H](NS(=O)(=O)c2ccc(C)cc2)COC(=O)[C@H](C)NC(=O)CC=C[C@H]1C,-0.0222,0.806 (inactive),0.829 (inactive),0.881 (inactive),-0.314 (inactive),-0.967,-0.218,1.31,0.584,1.33
COC(=O)CC=C[C@@H](C)[C@@H](C=NO[C@@H](C)c1cc(-c2c(C)cc(C)cc2C)no1)NS(=O)(=O)c1ccc(C)cc1,-0.475,-2.83 (inactive),0.054 (inactive),4.2 (inactive),0.0267 (inactive),-0.195,-0.261,-1.05,-1.32,-1.63
CCOC(=O)[C@H](Cc1ccccc1)NC(=O)CCC1CC(OC(=O)NCc2cccc3ccccc23)CC2(CCCC(COC(=O)NCc3cccc(C(F)(F)F)c3)O2)O1 (stereo not given in full),-0.0693,-0.816 (inactive),-0.641 (inactive),4.81 (inactive),-0.0734 (inactive),0.339,-0.0375,-0.347,-0.385,0.0624
CCN1C(=O)[C@H]2[C@H]3[C@H](O)[C@H](O)CC(=O)[C@H]3CC[C@H]2C1=O,0.113,0.89 (inactive),-0.212 (inactive),-0.293 (inactive),-0.733 (inactive),-0.0154,-0.225,1.06,0.386,0.593
COC(=O)[C@@H]1CC[C@H](C)[C@@H](c2ccc(C)cc2)N1C(=O)c1ccc(C=NO[C@@H]2O[C@H](COC(C)=O)[C@@H](OC(C)=O)[C@H](OC(C)=O)[C@H]2OC(C)=O)cc1,-0.0196,-3.41 (inactive),-0.553 (inactive),2.22 (inactive),-0.138 (inactive),0.253,-0.0986,0.203,0.121,0.891
CON=C[C@@H](NS(=O)(=O)c1ccc(C)cc1)[C@H](C)C=CCC(=O)OC,0.0181,0.319 (inactive),-0.357 (inactive),0.173 (inactive),-0.196 (inactive),0.188,-0.128,0.379,-0.199,0.779
CC(C)(C)N1C(=O)[C@H]2[C@H]3[C@H](O)[C@H](O)CC(=NOCc4ccccc4)[C@H]3CC[C@H]2C1=O,0.0771,0.899 (inactive),-0.192 (inactive),0.968 (inactive),0.183 (inactive),1,0.0342,-0.65,0.155,-0.587
C[C@H]1CC[C@H]2C(=O)O[C@H](COc3ccc(C(C)(C)C)cc3)CN2[C@@H]1c1ccc(Br)cc1,-0.185,-1.47 (inactive),-0.239 (inactive),1.72 (inactive),-0.466 (inactive),0.0762,-0.0021,0.188,0.3,0.48
CCc1cc2c(nc1CC)CCN(CCC(C)=NO[C@H](C)c1cn([C@@H]3COC[C@H]3O)nn1)C2,-0.0763,0.401 (inactive),1.7 (inactive),0.238 (inactive),-0.183 (inactive),0.383,-0.0963,0.161,0.292,0.282
CCOC(=O)[C@H](CC(C)C)NC(=O)CCC1CC(OC(=O)NCc2ccc3c(c2)OCO3)CC2(CCCC(COC(=O)NCC(c3ccccc3)c3ccccc3)O2)O1 (stereo not given in full),0.222,-0.356 (inactive),-0.187 (inactive),0.111 (inactive),1.67 (inactive),-0.201,-0.0405,0.0929,0.351,1.77
C[C@@H]1C=CCC(=O)OC[C@H]2O[C@@H](C=C[C@@H]2O)[C@H](C)C=CCC(=O)OC1,0.0051,-1.05 (inactive),-1.11 (inactive),0.344 (inactive),-0.812 (inactive),-0.224,-0.206,2.73,1.98,2.16
COC(=O)CC=C[C@H](C)[C@@H](OCc1cccc(Br)c1)[C@@H](C)[C@H](OC)C1CCCCC1,-0.375,0.137 (inactive),0.781 (inactive),-1.05 (inactive),-1.25 (inactive),-0.243,-0.128,0.312,-0.119,0.341
COc1ccc(O[C@H]2C=C[C@@H](c3ccccc3)O[C@@H]2COC(=O)CCC(C)=NOC(C)CN2CCCc3nc(C)c(C)cc32)cc1 (stereo not given in full),0.162,-0.61 (inactive),-0.34 (inactive),0.448 (inactive),-0.507 (inactive),0.629,-0.12,0.0595,0.486,1.01
CSCC[C@@H]1NC(=O)CC=C[C@@H](C)COC(=O)[C@@H](C)COC1=O,-0.0993,-0.184 (inactive),0.117 (inactive),-0.476 (inactive),-0.846 (inactive),-1.03,-0.0736,2.66,2.1,1.81
CCN1C(=O)[C@H]2[C@H]3[C@H](O)[C@H](O)CC(=NNC(=O)OCc4ccc(OC)cc4)[C@@H]3CC[C@H]2C1=O,-0.0453,0.821 (inactive),-0.409 (inactive),-0.291 (inactive),-0.523 (inactive),-0.0023,-0.0521,-1.18,-0.703,-1.17
CCC(=O)[C@@]1(O)C(=O)N2C(=C3C(=O)OCC[C@@H]31)N(Cc1ccccc1)C(C)=C(C(=O)OC)[C@H]2c1ccccc1,-0.308,0.321 (inactive),-1.51 (inactive),0.513 (inactive),-0.205 (inactive),0.565,0.0633,0.578,0.224,0.438
CCOC(=O)NN=C1C[C@@H](O)[C@@H](O)[C@@H]2[C@@H]3C(=O)N([C@@H](C)c4ccccc4)C(=O)[C@@H]3CC[C@@H]12,0.229,0.261 (inactive),-0.353 (inactive),-0.475 (inactive),-0.14 (inactive),-0.468,-0.0313,2.58,2.5,1.37
COC(=O)C=CCCc1coc(C=CCNC(=O)OC)n1,0.4,-0.0328 (inactive),-0.0662 (inactive),0.38 (inactive),0.702 (inactive),0.0242,0.432,0.583,0.205,1.15
O=C1[C@H]2[C@H]3[C@H](O)[C@H](O)CC(=NOC[C@@H](O)COCc4ccco4)[C@H]3CC[C@H]2C(=O)N1Cc1ccccc1,-0.0661,-0.734 (inactive),0.448 (inactive),-0.474 (inactive),0.479 (inactive),-0.68,-0.182,0.246,0.462,1.38
O=C1C[C@@H](O)[C@@H](O)[C@@H]2[C@@H]3C(=O)N(c4cccc(Oc5ccccc5)c4)C(=O)[C@@H]3CC[C@H]12,0.114,0.393 (inactive),0.247 (inactive),2.51 (inactive),0.287 (inactive),0.0742,-0.183,0.162,0.331,0.669
CO[C@@H]1COC(=O)CC=C[C@@H](C)[C@H](OC)COC(=O)[C@@H](C)COC(=O)CC=C[C@H]1C,-0.451,-0.128 (inactive),0.416 (inactive),0.518 (inactive),-0.14 (inactive),0.0524,-0.266,1.4,0.381,1.68
CO[C@@H]1COC(=O)CC=C[C@H](C)[C@H](OC)COC(=O)[C@H](C)NC(=O)CC=C[C@H]1C,-0.0631,-0.0558 (inactive),0.938 (inactive),0.159 (inactive),-0.463 (inactive),-0.369,-0.133,1.57,0.63,2.09
CO[C@H]1COC(=O)CC=C[C@H](C)[C@@H](OC)COC(=O)[C@H](C)COC(=O)CC=C[C@@H]1C,-0.144,-0.0417 (inactive),-0.165 (inactive),-0.93 (inactive),-0.724 (inactive),-0.127,-0.208,1.1,1.01,1.93
CCc1cc2c(nc1CC)CCN(CCC(C)=NO[C@@H](C)c1cn([C@H](CO)Cc3ccccc3)nn1)C2,-0.144,-0.519 (inactive),0.434 (inactive),-0.892 (inactive),-1.03 (inactive),0.453,-0.0087,1.1,0.216,0.961
C[C@@H](c1ccccc1)N1C(=O)[C@H]2[C@H]3[C@H](O)[C@H](O)CC(=O)[C@H]3CC[C@H]2C1=O,0.0027,-0.273 (inactive),0.257 (inactive),-0.113 (inactive),0.209 (inactive),0.182,-0.145,0.0683,0.452,0.374
CCOC(=O)[C@H](CC(C)C)NC(=O)CCC1CC(OC(=O)NCc2ccc3c(c2)OCO3)CC2(CCCC(COC(=O)NCc3cccc(C(F)(F)F)c3)O2)O1 (stereo not given in full),-0.194,-0.183 (inactive),-0.67 (inactive),0.11 (inactive),0.814 (inactive),-0.113,0.0184,0.175,-0.272,0.387
C=CC[C@@H]1C=C[C@H](ON=C2[C@H]3CCn4c(=O)n(-c5ccccc5)c(=O)n4[C@H]3[C@H](O)[C@@H]3O[C@H]23)[C@@H](CO)O1,0.132,1.17 (inactive),-0.0199 (inactive),0.164 (inactive),0.312 (inactive),0.43,-0.0736,-0.207,0.369,0.23
